From PubChem BioAssay
The source made the active and inactive calls.

Legend:
[1] = optical density shifts of acrAB sulA E. coli – strain DRC41, OD650, 48 h, E. coli filamentation inducer project, primary screen (AID 1152); conditions: higher = more signal, called active from +8 up or from −8 down;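 also: E. coli MC1000 strain DRC41 lacking acrAB efflux pump and sulA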
[2] = probe aLefty1 binding on compound microarray – biochemical, small-molecule microarray, 635/667 nm fluorescence, primary screen (AID 1153); conditions: higher = more signal;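 also: score merges spot fluorescence with signal-to-noise ratio from the scanned slide images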
[3] = plasmodial surface anion channel blockers, osmotic lysis – cell-based, P. falciparum Indochina, OD700, 1 h, primary screen (AID 1154); conditions: P. falciparum Indochina infected RBC osmotic lysis, higher = more signal, called active from +8 up or from −8 down
[4] = plasmodial surface anion channel blockers, osmotic lysis – cell-based, P. falciparum Indochina, OD700, 2 h, primary screen (AID 1155);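 also: lysis reports solute entry through the parasite surface anion channel PSAC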; conditions: P. falciparum Indochina infected erythrocytes, higher = more signal, called active from +8 up or from −8 down
[5] = changes in parasitized red cell lysis, either direction – P. falciparum Indochina, OD700, 3 h, PSAC antagonist project, primary screen (AID 1156); conditions: P. falciparum-infected erythrocytes, osmotic lysis, higher = more signal, called active from +8 up or from −8 down
[6] = plasmodial surface anion channel blockers, osmotic lysis – cell-based, P. falciparum Indochina, OD700, 18 h, primary screen (AID 1157); conditions: P. falciparum Indochina infected erythrocytes, osmotic lysis OD700, 18 h; higher = more signal, called active from +8 up or from −8 down
[7] = S6 kinase pathway phospho-S6 level changes – cell-based, A549, cytoblot, luminescence, serum-stimulated, primary screen (AID 1158); conditions: 5 h, higher = more signal;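 also: serum-stimulated A549 lung adenocarcinoma cells; signal is phosphorylated S6 detected by cytoblot immunostaining with HRP secondary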
[8] = molecular target: NADPH oxidase 2 (Homo sapiens) (UniProt P04839); test: compounds shifting NOX2 Amplex Red fluorescence – cell-based, HEK293-NOX2, PMA-stimulated, NOX inhibitor project, primary screen (AID 1159); conditions: 45 min, higher = more signal, called active from +8 up or from −8 down; also: test concentration not given here
[9] = molecular target: NADPH oxidase 4 (Homo sapiens) (UniProt Q9NPH5); test: compounds shifting NOX4 Amplex Red fluorescence – cell-based, HEK293-NOX4, tetracycline-induced, NOX inhibitor project, primary screen (AID 1160); conditions: HEK293-NOX4, Amplex Red H2O2 fluorescence, 45 min; higher = more signal, called active from +8 up or from −8 down
[10] = molecular target: NADPH oxidase 5 (Homo sapiens) (UniProt Q96PH1); test: compounds shifting NOX5 Amplex Red fluorescence – cell-based, HEK293-NOX5, NOX inhibitor project, primary screen (AID 1161); conditions: HEK293-NOX5, ionomycin, 45 min, higher = more signal
Sequence of NADPH oxidase 5 (Homo sapiens) (Q96PH1 whole entry, looked up): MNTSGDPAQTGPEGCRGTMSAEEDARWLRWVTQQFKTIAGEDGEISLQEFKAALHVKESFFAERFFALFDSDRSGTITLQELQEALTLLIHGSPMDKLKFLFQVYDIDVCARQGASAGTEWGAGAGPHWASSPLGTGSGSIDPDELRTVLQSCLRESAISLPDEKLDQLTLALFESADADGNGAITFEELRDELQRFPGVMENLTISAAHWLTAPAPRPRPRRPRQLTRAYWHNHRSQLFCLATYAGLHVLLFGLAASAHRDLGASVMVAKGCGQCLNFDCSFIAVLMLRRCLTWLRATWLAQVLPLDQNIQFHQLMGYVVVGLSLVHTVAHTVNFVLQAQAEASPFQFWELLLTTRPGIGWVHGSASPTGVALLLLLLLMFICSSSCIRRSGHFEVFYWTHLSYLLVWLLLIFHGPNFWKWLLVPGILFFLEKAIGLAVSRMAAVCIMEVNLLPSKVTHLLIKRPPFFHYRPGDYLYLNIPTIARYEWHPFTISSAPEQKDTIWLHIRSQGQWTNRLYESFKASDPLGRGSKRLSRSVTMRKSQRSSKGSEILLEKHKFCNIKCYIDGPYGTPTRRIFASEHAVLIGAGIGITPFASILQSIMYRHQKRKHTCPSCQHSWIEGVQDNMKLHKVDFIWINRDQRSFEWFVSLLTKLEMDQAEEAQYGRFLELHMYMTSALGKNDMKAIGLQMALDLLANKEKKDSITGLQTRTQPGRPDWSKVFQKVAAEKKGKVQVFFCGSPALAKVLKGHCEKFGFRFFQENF

Sequence of NADPH oxidase 4 (Homo sapiens) (Q9NPH5 whole entry, looked up): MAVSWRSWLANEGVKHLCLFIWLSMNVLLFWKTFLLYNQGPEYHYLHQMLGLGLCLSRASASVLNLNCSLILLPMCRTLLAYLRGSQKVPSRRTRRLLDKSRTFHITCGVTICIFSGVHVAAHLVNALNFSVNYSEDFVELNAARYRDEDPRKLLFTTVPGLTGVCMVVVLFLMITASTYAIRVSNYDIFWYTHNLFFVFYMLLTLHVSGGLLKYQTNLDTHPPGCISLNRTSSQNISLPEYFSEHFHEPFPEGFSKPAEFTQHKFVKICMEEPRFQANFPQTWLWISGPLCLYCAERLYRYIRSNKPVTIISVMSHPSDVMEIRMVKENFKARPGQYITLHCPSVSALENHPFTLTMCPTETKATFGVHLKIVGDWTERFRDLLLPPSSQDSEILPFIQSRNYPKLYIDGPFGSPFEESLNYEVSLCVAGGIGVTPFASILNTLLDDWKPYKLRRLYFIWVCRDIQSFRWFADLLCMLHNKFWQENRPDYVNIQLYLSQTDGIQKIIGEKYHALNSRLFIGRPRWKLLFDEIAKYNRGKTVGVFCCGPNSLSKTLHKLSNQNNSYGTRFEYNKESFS
Sequence of NADPH oxidase 2 (Homo sapiens) (P04839 whole entry, looked up): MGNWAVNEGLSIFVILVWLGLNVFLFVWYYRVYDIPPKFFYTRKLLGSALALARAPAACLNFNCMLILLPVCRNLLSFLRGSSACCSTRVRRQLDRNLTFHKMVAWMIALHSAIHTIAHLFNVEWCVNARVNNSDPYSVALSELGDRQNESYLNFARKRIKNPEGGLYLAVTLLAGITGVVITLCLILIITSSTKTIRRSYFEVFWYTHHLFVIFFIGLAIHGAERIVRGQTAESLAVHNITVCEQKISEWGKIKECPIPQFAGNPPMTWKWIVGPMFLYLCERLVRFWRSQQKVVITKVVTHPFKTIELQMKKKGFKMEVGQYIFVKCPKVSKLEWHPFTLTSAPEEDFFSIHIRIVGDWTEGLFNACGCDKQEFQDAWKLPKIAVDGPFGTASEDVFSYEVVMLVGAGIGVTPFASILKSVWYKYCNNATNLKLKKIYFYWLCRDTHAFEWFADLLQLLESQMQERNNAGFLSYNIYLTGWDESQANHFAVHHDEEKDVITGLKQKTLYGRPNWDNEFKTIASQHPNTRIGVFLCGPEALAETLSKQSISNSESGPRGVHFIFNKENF

Row | SMILES | z-score [1] | composite z-score [2] | z-score [3] | z-score [4] | z-score [5] | z-score [6] | z-score [7] | z-score [8] | z-score [9] | z-score [10]
1 | COCCOC(=O)N1C(=O)[C@@]2(c3cc(C#CCNC(N)=O)ccc31)[C@H](C(=O)N1CCc3cc(OC)c(OC)cc3C1)[C@H]1C(=O)O[C@H](c3ccccc3)[C@H](c3ccccc3)N1[C@@H]2c1ccc(OCCO)cc1 | 1.3 (inactive) | -0.361 | 3.93 (inactive) | 1.37 (inactive) | 0.695 (inactive) | 0.778 (inactive) | 0.412 | 0.825 (inactive) | 0.869 (inactive) | -0.0832
2 | CCOC(=O)C1=CCC(c2ccc(C#N)cc2)N(S(=O)(=O)c2ccc(C)cc2)C1 (stereo not given) | 0.26 (inactive) | 0.262 | 5.29 (inactive) | 1.12 (inactive) | 0.632 (inactive) | 0.557 (inactive) | -0.118 | 0.292 (inactive) | 0.62 (inactive) | -0.303
3 | C=CCNC(=O)[C@@H]1[C@H]2C(=O)O[C@H](c3ccccc3)[C@H](c3ccccc3)N2[C@H](c2ccc(O)cc2)[C@@]12C(=O)N(C(=O)OCCOC)c1ccccc12 | 0.808 (inactive) | 0.149 | 1.35 (inactive) | -0.27 (inactive) | 0.123 (inactive) | -1.08 (inactive) | 1.64 | 0.818 (inactive) | -0.913 (inactive) | -2.08
4 | O=C1C=CC(=O)[C@@H]2CC(COc3ccccc3)=C3[C@@H](CCc4ccccc4)OB(O)C[C@@H]3[C@H]12 | -0.365 (inactive) | 0.0491 | 3.41 (inactive) | -0.0365 (inactive) | -0.0433 (inactive) | 0.0107 (inactive) | 0.0482 | -0.511 (inactive) | -3.32 (inactive) | -5.88
5 | Cc1ccc(S[C@]2(C(=O)NCC(C)C)CC(=O)N(Cc3ccccc3)[C@@H]2c2ccc(CO)cc2I)cc1 | -0.668 (inactive) | 0.0597 | 10.6 (active) | 1.16 (inactive) | 0.448 (inactive) | 0.598 (inactive) | -0.36 | 1.09 (inactive) | -2.23 (inactive) | 0.489
6 | Cc1c(NC(=O)CC#N)c(=O)n(-c2ccccc2)n1C | 1.47 (inactive) | -0.193 | -0.794 (inactive) | -1.31 (inactive) | -0.202 (inactive) | -1.31 (inactive) | 2.17 | -0.463 (inactive) | -0.0592 (inactive) | 0.66
7 | COC(=O)c1ccc(C(O)C2C=CC3C(=O)N(C)C(=O)C3N2NC(=O)OC(C)(C)C)o1 (stereo not given) | -1.31 (inactive) | 0.0622 | 0.146 (inactive) | 0.52 (inactive) | -0.46 (inactive) | 0.533 (inactive) | -0.785 | -0.786 (inactive) | -0.929 (inactive) | 0.396
8 | CC(=O)NCCCC[C@@H]1NC(=O)[C@@H]2C[C@H](C(=O)NCCCCN(C)C)[C@H](c3ccc(O)cc3)N2C1=O | 1.62 (inactive) | -0.29 | 0.453 (inactive) | -0.233 (inactive) | 1.13 (inactive) | 0.153 (inactive) | -0.051 | 0.0273 (inactive) | 0.192 (inactive) | 0.546
9 | C[C@]1(C(=O)NCc2ccccc2)c2ccccc2C(=O)N(Cc2ccc(OC(F)(F)F)cc2)[C@H]1c1ccc(CO)cc1 | 1.17 (inactive) | -0.142 | 3.54 (inactive) | -0.18 (inactive) | -0.495 (inactive) | -0.779 (inactive) | 0.843 | -0.944 (inactive) | -1.33 (inactive) | -0.499
10 | CC(C)(C)OC(=O)CC[C@@]1(C(=O)NCCN2CCOCC2)N=C(c2ccc(OCCCO)cc2)O[C@@H]1c1ccccc1 | 1.18 (inactive) | 0.296 | 14.8 (active) | 1.8 (inactive) | 0.267 (inactive) | 0.813 (inactive) | 0.413 | 0.63 (inactive) | 1.03 (inactive) | 1.8
11 | CC(C)C(=C=CC[C@@H](O)c1ccccc1OCCO)C[C@@H](O)c1ccccn1 | -0.258 (inactive) | 0.0437 | 6.05 (inactive) | 1.2 (inactive) | 0.611 (inactive) | 0.774 (inactive) | -0.632 | 0.216 (inactive) | -0.725 (inactive) | -1.6
